Records with an inconclusive call do not appear. Calls of active or inactive are those of the source. Rule for the calls, unless noted: active = hit-call score of the fitted dose curve at least 0.9, where 1 is the maximum; inactive = score below 0.9.
Key:
[1] = read-out: Interleukin 17F (IL17F), IL17F (gene 112744); test: BSK_BT_xIL17F: BioMAP Diversity Plus: BT Assay for Interleukin 17F (IL17F) Biomarker Activity (AID 2284243); settings: primary human B cells with PBMC
Method in brief: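 Compound was added to co-cultures of human B cells and PBMC. After 24 hours, IL-17F released into the medium was measured with LumineX xMAP technology. Responses were then fitted upward relative to DMSO.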

[2] = read-out: Actin alpha 1 (ACTA1), ACTA1 (gene 58); test: BSK_MyoF_ACTA1: BioMAP Diversity Plus: MyoF Assay for Actin alpha 1 (ACTA1) Biomarker Activity (AID 2284244); settings: primary human lung fibroblasts
Method in brief: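 Cells were exposed to chemical for 24 h before a-SMA levels were quantified by ELISA in human lung fibroblasts. Increases were fitted against DMSO as negative control; parallel SRB staining (0.1% after 10% TCA fixation, 560 nm) assessed cytotoxicity.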

[3] = read-out: Interleukin 2 (IL2), IL2 (gene 3558); test: BSK_BT_xIL2: BioMAP Diversity Plus: BT Assay for Interleukin 2 (IL2) Biomarker Activity (AID 2284245); settings: primary human B cells with PBMC
Method in brief: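 The BT system combines human B cells with peripheral blood mononuclear cells. Twenty-four hours after chemical dosing, secreted IL-2 was measured with xMAP bead technology, and responses were analyzed as increases over DMSO controls.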

[4] = read-out: Basic fibroblast growth factor (bFGF), FGF2 (gene 2247); test: BSK_MyoF_bFGF: BioMAP Diversity Plus: MyoF Assay for Basic fibroblast growth factor (bFGF) Biomarker Activity (AID 2284246); settings: primary human lung fibroblasts
Method in brief: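 Chemicals are added to human lung fibroblast cultures and incubated 24 h. bFGF is then measured by ELISA, while parallel cultures receive SRB staining for total protein as a cytotoxicity check. Data are fitted upward against DMSO.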

[5] = read-out: Collagen IV, COL4A1 (gene 1282); test: BSK_MyoF_CollagenIV: BioMAP Diversity Plus: MyoF Assay for Collagen IV Biomarker Activity (AID 2284247); settings: primary human lung fibroblasts
Method in brief: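 Human lung fibroblast system, 24 h chemical exposure. Endpoint: Collagen IV by ELISA, upward fit vs DMSO.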

[6] = CCTE_Mundy_HCI_hNP1_CellTiter: CCTE's Cell Titer-Glo 2 Assay in human neuroprogenitor cells for Viability, Mundy Lab (AID 2284241; active = hit-call score of the fitted dose curve at least 0.9, where 1 is the maximum;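 for AC50: a hit is a drop in ATP luminescence versus DMSO meaning reduced viability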)
Method in brief: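 Measures ATP content in human neural progenitors derived from WA09 embryonic cells. Read-out at 26.5 hours after dosing, with DMSO serving as the negative control and baseline.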

[7] = CCTE_Mundy_HCI_Cortical_Synap_Neur_Matur_NeuronCount: CCTE's Synaptogenesis and Neurite Maturation Assay in rat cortical cells for Neuron Count, Mundy Lab (AID 2284242; active = hit-call score of the fitted dose curve at least 0.9, where 1 is the maximum;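 note: neuron number from Hoechst nuclei and MAP2 staining by high-content imaging; hits reduce neuron count versus DMSO baseline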)
Method in brief: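 Cortical cells from rat are plated, treated with AraC at DIV 5, and exposed to test chemicals with a media change at DIV 7. At DIV 12 they are fixed and immunostained (MAP2, synaptophysin), and imaged neuron counts are compared against DMSO controls.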

Measured: AC50

C=C(C)C(=O)OCCOCCOCCOC(=O)C(=C)C
not listed: [6] | [7]
inactive: all other assays above

CC(=O)C1(C)CC2=C(CCCC2(C)C)CC1C (centres undefined)
inactive: [3]
active: [1] 30.5 µM | [2] 13.1 µM | [4] 29.3 µM | [5] 11.9 µM

c1ccc(Oc2ccccc2)cc1
not listed: [6] | [7]
inactive: all other assays above

CN(c1nccc(=O)[nH]1)C1CCN(c2nc3ccccc3n2Cc2ccc(F)cc2)CC1
inactive: [1] | [2] | [4] | [5]
active: [3] 9.2 µM

CC1(C)C2=CCCC(C)(C)[C@]23CC[C@H]1C3
active: [2] 30.9 µM
inactive: [1] | [3] | [4] | [5]

CCN(CC)C(=O)N(CC)CC
not listed: [6] | [7]
inactive: all other assays above

CS(=O)(=O)c1ccc(C2=C(c3ccccc3)C(=O)OC2)cc1
not listed: [6] | [7]
inactive: all other assays above

Oc1c(Cl)cc(Cl)c(Cl)c1Cc1c(O)c(Cl)cc(Cl)c1Cl
inactive: [5]
active: [6] 21.2 µM | [7] 5 µM | [1] 9.92 µM | [2] 0.469 µM | [3] 19.6 µM | [4] 1.32 µM

C[C@@H]1CCN(C(=O)[C@H](CCCN=C(N)N)NS(=O)(=O)c2cccc3c2NC[C@H](C)C3)[C@@H](C(=O)O)C1
not listed: [6] | [7]
inactive: all other assays above

CN(C)C(=O)Nc1ccc(Oc2ccc(Cl)cc2)cc1
inactive: [1] | [2] | [4] | [5]
active: [3] 20 µM

C=C(C)C(=O)OCC(CC)(COC(=O)C(=C)C)COC(=O)C(=C)C
active: [1] 27.5 µM | [2] 10.5 µM | [3] 19.7 µM | [4] 29.4 µM | [5] 14.6 µM

COCCOCCOCCO
inactive: [6]

COc1ccc(CCN2CCC(Nc3nc4ccccc4n3Cc3ccc(F)cc3)CC2)cc1
active: [1] 6.67 µM | [2] 8.05 µM | [3] 6.51 µM | [4] 7.78 µM
inactive: [5]

Cc1cc(CCC(=O)OCCOCCOCCOC(=O)CCc2cc(C)c(O)c(C(C)(C)C)c2)cc(C(C)(C)C)c1O
not listed: [6] | [7]
inactive: all other assays above

CCCCCC(C=O)=Cc1ccccc1
inactive: [1] | [3] | [4] | [5]
active: [2] 29.5 µM

CN(C)C(=S)SC(=S)N(C)C
inactive: [5]
active: [1] 0.559 µM | [2] 36.6 µM | [3] 0.432 µM | [4] 31.9 µM

C=C(C)C(=O)OCCOCCOCCOCCOC(=O)C(=C)C
not listed: [6] | [7]
inactive: all other assays above

COc1ccc(OC)c(N=Nc2c(O)ccc3ccccc23)c1
inactive: [3] | [5]
active: [1] 5.41 µM | [2] 10.5 µM | [4] 20 µM

COc1cc(Cl)c(OC)cc1N
not listed: [6] | [7]
inactive: all other assays above

COCCc1ccc(OCC(O)CNC(C)C)cc1 (centres undefined)
active: [6] 2.98 µM

CC=Cc1ccc(OCC)c(O)c1
not listed: [6] | [7]
inactive: all other assays above

CCC(C)c1cc([N+](=O)[O-])cc([N+](=O)[O-])c1OC(=O)OC(C)C (centres undefined)
active: [1] 33.7 µM | [2] 8.46 µM | [3] 20 µM | [4] 27.7 µM | [5] 20 µM

O=C1OC2(c3ccccc31)c1ccc(O)c(Br)c1Oc1c2ccc(O)c1Br
active: [5] 4.52 µM
inactive: [1] | [2] | [3] | [4]

CC(=O)Nc1ccc(C(=O)CCl)cc1
active: [1] 3.15 µM | [2] 20 µM | [3] 5.57 µM | [4] 32.5 µM | [5] 16.9 µM

O=C1OC[C@H](Cc2cccc(O)c2)[C@H]1Cc1cccc(O)c1
not listed: [6] | [7]
inactive: all other assays above

IC(I)I
not listed: [6] | [7]
inactive: all other assays above

Clc1cc(Cl)c(-c2c(Cl)c(Cl)cc(Cl)c2Cl)cc1Cl
active: [2] 4.98 µM | [3] 4.55 µM
inactive: [1] | [4] | [5]

CC(=O)c1c(C)c([N+](=O)[O-])c(C(C)(C)C)c([N+](=O)[O-])c1C
inactive: [2] | [3] | [4] | [5]
active: [1] 20 µM

CCCCOC(=O)CCCCCCCC(=O)OCCCC
not listed: [6] | [7]
inactive: all other assays above
